# From PubChem BioAssay (Tox21)
# Records with an inconclusive call do not appear. A call without a number means that no potency is given here. The source made the active and inactive calls. Unless noted, the call rests on the fitted dose curve; in most records, active means well fitted curve in the direction sought with a large enough effect in the repeat runs; inconclusive means weak or mixed curves; inactive means no such curve, though single readings can be large; an effect the other way counts as inactive or inconclusive.
# What was measured:
# [1] = biological target: Thyrotropin receptor (Homo sapiens) (UniProt P16473); experiment: qHTS assay to identify small molecule antagonists of the thyroid stimulating hormone receptor (TSHR) signaling pathway (AID 1259385; calls by dose curve; further: nearly all actives have a fitted effect of over 20% in size)
# Sequence of Thyrotropin receptor (Homo sapiens) (P16473 whole entry, looked up): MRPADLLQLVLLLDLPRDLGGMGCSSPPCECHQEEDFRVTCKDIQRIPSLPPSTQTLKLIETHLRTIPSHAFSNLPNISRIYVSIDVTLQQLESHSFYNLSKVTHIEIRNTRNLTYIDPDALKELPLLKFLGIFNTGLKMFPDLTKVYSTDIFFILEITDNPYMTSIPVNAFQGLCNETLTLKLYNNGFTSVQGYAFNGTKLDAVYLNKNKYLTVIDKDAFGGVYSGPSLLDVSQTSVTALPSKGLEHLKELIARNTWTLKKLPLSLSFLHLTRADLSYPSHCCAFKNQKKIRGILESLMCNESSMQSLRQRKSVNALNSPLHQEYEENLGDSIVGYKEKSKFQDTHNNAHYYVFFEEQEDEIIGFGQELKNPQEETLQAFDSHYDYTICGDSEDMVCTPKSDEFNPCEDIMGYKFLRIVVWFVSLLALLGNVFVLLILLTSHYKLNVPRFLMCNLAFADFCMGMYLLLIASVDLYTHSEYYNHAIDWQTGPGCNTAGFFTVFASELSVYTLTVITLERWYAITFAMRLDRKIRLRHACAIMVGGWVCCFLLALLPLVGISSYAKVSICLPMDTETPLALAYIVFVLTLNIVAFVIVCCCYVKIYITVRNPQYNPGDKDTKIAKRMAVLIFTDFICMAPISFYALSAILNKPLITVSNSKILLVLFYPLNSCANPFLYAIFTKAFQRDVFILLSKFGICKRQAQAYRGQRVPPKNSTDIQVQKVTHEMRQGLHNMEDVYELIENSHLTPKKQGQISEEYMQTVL
# In short: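 TSHR-HEK293 cells were plated and held 18 h at 37C/5% CO2, then given compound plus Ro20-1724 and stimulated with TSH at 1.5 ng/mL final. After 30 min at room temperature, cAMP was detected with cAMP-d2/anti-cAMP-cryptate (1 h) by fluorescence.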
# [2] = qHTS assay to identify small molecule agonists of the estrogen receptor alpha (ER-alpha) signaling pathway in the presence of an antagonist - cell viability counter screen (AID 1259386);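 further: cells exposed to compounds for 22 h at 37 °C before the viability read; nearly all actives have a fitted effect of over 30% in size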; further: potency means the concentration at half of the fitted maximal effect
# In short: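 Cytotoxicity was measured in parallel with the ERE-luciferase agonist screen, in the same wells. The cells were VM7Luc4E2, which endogenously express ER-alpha, and treatment was with compounds plus 10.0nM ICI-182,780 for 22hr.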
# [3] = biological target: Progesterone receptor (Homo sapiens) (UniProt P06401); experiment: qHTS assay to identify small molecule agonists of the progesterone receptor (PR) signaling pathway (AID 1346784; calls by dose curve; further: nearly all actives have a fitted effect of over 30% in size)
# Sequence of Progesterone receptor (Homo sapiens) (P06401 whole entry, looked up): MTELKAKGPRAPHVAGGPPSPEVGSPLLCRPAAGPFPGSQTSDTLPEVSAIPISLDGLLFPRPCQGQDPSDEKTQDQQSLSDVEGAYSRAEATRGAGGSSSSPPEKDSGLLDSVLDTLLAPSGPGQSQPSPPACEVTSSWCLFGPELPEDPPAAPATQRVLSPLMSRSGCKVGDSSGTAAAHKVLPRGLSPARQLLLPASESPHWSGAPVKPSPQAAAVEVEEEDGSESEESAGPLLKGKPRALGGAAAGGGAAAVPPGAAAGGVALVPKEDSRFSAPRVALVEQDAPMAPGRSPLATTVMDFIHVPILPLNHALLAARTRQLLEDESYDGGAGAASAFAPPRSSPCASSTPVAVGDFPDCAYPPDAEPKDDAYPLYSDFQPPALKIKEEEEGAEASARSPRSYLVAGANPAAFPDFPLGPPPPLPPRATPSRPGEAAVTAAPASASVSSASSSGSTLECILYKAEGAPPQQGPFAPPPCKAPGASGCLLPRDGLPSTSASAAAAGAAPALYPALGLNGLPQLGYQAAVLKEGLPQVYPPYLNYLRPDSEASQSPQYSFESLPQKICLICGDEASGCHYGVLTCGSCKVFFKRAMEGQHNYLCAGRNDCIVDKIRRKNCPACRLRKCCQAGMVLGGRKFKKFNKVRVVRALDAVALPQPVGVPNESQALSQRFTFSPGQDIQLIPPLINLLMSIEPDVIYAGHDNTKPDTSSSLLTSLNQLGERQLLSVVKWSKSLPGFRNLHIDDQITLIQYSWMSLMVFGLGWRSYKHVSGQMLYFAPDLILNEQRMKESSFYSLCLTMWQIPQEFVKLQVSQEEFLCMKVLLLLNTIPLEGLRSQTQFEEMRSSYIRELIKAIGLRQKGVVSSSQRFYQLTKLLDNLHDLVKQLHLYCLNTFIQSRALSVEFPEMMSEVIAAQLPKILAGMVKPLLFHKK
# In short: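 Agonist qHTS: compounds pinned onto 3,000 PR-UAS-bla HEK 293T cells per well in charcoal-stripped serum medium, 16hr at 37C, then beta-lactamase activity measured by LiveBLAzer FRET fluorescence after 2 hours at room temperature.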
# [4] = qHTS assay to identify small molecule antagonists of the progesterone receptor (PR) signaling pathway - cell viability counter screen (AID 1346798); further: series mostly up to about 92 µM; nearly all actives have a fitted effect of over 50% in size
# In short: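 Cytotoxicity read as CellTiter-Glo luminescence (30 min, room temperature) in the same wells as the beta-lactamase readout. HEK293T PR-UAS-bla cells in charcoal-stripped 2% FBS received compound and R5020, then 16 h at 37C, 5% CO2.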
# [5] = qHTS assay to identify small molecule antagonists of the TGF-beta/Smad signaling pathway - cell viability counter screen (AID 1346824); further: nearly all actives have a fitted effect of over 50% in size
# In short: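 SBE-bla HEK 293T cells were plated overnight at 37 C, then given compounds in DMSO plus TGF-beta1 (added as 0.25 ng/mL solution) for 5 hr. After the bla read, CellTiter-Glo was added to the same wells and luminescence read after 30 min at room temperature.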
# [6] = qHTS assay to identify small molecule agonists of the TGF-beta/Smad signaling pathway - cell viability counter screen (AID 1346829); further: top concentration of the series differs between compounds; nearly all actives have a fitted effect of over 45% in size
# In short: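 CellTiter-Glo luminescence readout; SBE-bla HEK 293T cells, overnight plating, compound 5 hr at 37 C/5% CO2, then bla substrate 2 hr RT, then CellTiter-Glo 30 min RT.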
# [7] = biological target: Thyrotropin-releasing hormone receptor (Homo sapiens) (UniProt P34981); experiment: qHTS assay to identify small molecule antagonists of the thyrotropin-releasing hormone receptor (TRHR) signaling pathway (AID 1346877; active means well fitted inhibition curve with a large enough effect in the repeat runs, not every such curve was filed as active; further: series mostly up to about 51 µM)
# Sequence of Thyrotropin-releasing hormone receptor (Homo sapiens) (P34981 whole entry, looked up): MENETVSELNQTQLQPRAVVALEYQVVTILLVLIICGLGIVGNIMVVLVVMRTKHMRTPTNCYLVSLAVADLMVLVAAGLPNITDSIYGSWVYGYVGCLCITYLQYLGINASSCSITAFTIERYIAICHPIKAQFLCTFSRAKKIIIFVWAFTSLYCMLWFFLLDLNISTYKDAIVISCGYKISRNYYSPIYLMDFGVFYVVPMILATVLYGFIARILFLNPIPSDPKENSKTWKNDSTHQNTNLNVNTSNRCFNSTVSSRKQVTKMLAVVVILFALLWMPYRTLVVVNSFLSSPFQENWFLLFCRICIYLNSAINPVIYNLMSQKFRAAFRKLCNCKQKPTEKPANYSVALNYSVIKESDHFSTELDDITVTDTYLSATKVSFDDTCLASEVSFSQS
# In short: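 Antagonism is measured as suppression of the calcium response to 1 nM TRH in TRHR-HEK293 cells that have been dye-loaded for 2 h at 37 °C after overnight plating. Each compound is tested at 15 concentrations in triplicate.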
# [8] = qHTS assay to identify small molecule agonists of the progesterone receptor (PR) signaling pathway - cell viability counter screen (AID 1346799; calls by dose curve; further: nearly all actives have a fitted effect of over 45% in size; further: potency means the concentration at half of the fitted maximal effect)
# In short: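 Cytotoxicity measured by CellTiter-Glo luminescence (30 min, RT) in the same wells as the PR beta-lactamase agonist read. Those HEK293T cells had 16 h compound treatment at 37 C in 2% charcoal-stripped FBS medium.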
# [9] = qHTS assay to identify small molecule agonists of the TGF-beta/Smad signaling pathway (AID 1346859; active means well fitted activation curve with a large enough effect in the signal ratio in the repeat runs, not every such curve was filed as active; the % refers to the signal ratio; further: series mostly up to about 77 µM)
# In short: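 Fluorescence (ex 405 nm; em 460 and 530 nm) was read 2 h after LiveBLAzer FRET substrate at RT. The preceding compound treatment of overnight-plated SBE-bla HEK293T cells lasted 5 h at 37 C.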
Compound,Potency [1],Potency [2],Potency [3],Potency [4],Potency [5],Potency [6],Potency [7],Potency [8],outcome [9]
CC(C)(Cl)[N+](=O)[O-],inactive,inactive,inactive,inactive,inactive,inactive,inactive,–,–
Cc1c(F)c(F)c(COC(=O)C2C(/C=C(\Cl)C(F)(F)F)C2(C)C)c(F)c1F (stereo unspecified),inactive,inactive,inactive,inactive,–,inactive,inactive,inactive,inactive
Oc1ccc(Cl)c(Cl)c1Cl,inactive,inactive,inactive,–,inactive,inactive,inactive,–,inactive
COc1nn(CSP(=S)(OC)OC)c(=O)s1,inactive,inactive,inactive,–,inactive,inactive,inactive,–,–
O=C(N[C@H](c1ccccc1)[C@@H]1CN2CCC1CC2)c1c(Cl)ccc(C(F)(F)F)c1Cl,inactive,inactive,inactive,–,inactive,inactive,–,–,–
CC(C)=CCOc1c2occc2cc2ccc(=O)oc12,inactive,inactive,inactive,inactive,inactive,inactive,inactive,inactive,inactive
COc1nn(C(=O)NS(=O)(=O)c2ccccc2OC(F)(F)F)c(=O)n1C,inactive,inactive,–,inactive,inactive,inactive,inactive,inactive,–
CNP(=O)(OC)Oc1ccc(C(C)(C)C)cc1Cl (stereo unspecified),inactive,inactive,inactive,–,inactive,inactive,inactive,–,inactive
O=[N+]([O-])c1cc(C(F)(F)F)cc([N+](=O)[O-])c1Cl,inactive,30.8 µM (active),inactive,–,inactive,inactive,inactive,13.7 µM (active),inactive
CCCCC(CC)COP(=O)(Oc1ccccc1)Oc1ccccc1 (stereo unspecified),inactive,inactive,inactive,inactive,inactive,inactive,inactive,inactive,inactive
CCc1ccc(C(=O)NN(C(=O)c2cc(C)cc(C)c2)C(C)(C)C)cc1,inactive,5.45 µM (active),inactive,inactive,inactive,inactive,inactive,–,inactive
